This passage reports Potency results from PubChem BioAssay (Tox21).

Test [1] can be described thus: A CellTox Green Cytotoxicity Assay to monitor cytotoxicity in HEK293 cells - 32 hour (AID 1224881). Further: nearly all actives have a fitted effect of over 40% in size. Further: potency means the concentration at half of the fitted maximal effect. Put shortly:
(§1)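 Read-out: fluorescence of a cell-impermeant cyanine dye staining DNA of dead cells, proportional to cytotoxicity. HEK293, 600 cells/well with reagent, compound (23 nL DMSO) added after 5 h; reads at 0, 8, 16, 24, 32, 40 h.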

Test [2] is described as follows: A CellTox Green Cytotoxicity Assay to monitor cytotoxicity in HepG2 cells - 0 hour (AID 1224882). Further: nearly all actives have a fitted effect of over 35% in size. Summed up:
(§2)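 HepG2, 600 cells/well premixed w/ CellTox Green; 5 h settle, 37 C/5% CO2; pintool cpd add (DMSO); 37 C, 40 h; fluorescence read at 0, 8, 16, 24, 32, 40 h.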

A short description of test [3]: A CellTox Green Cytotoxicity Assay to monitor cytotoxicity in HepG2 cells - 32 hour (AID 1224883). Further: nearly all actives have a fitted effect of over 50% in size. Further: potency means the concentration at half of the fitted maximal effect. Put shortly: as §2
Test [4] is described as follows: A CellTox Green Cytotoxicity Assay to monitor cytotoxicity in HEK293 cells - 8 hour (AID 1224884). Further: nearly all actives have a fitted effect of over 35% in size. Further: potency means the concentration at half of the fitted maximal effect. Put shortly:
as §1

Test [5] can be described thus: qHTS RealTime-Glo MT Cell Viability Assay in HepG2 cells - 16 hour (AID 1224885). Further: nearly all actives have a fitted effect of over 50% in size. Further: potency means the concentration at half of the fitted maximal effect. Put shortly: (§3)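 Viability was tracked continuously by NanoLuc luminescence from prosubstrate reduced by living HepG2 cells, at successive time points over 40 h of compound exposure. Cells with reagent were preincubated 5 h at 37 °C before compound addition.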
On the technique in general: qHTS replaces the single test concentration by a dilution series.

Test [6] is described as follows: qHTS RealTime-Glo MT Cell Viability Assay in HEK293 cells - 24 hour (AID 1224886). Further: nearly all actives have a fitted effect of over 50% in size. Further: potency means the concentration at half of the fitted maximal effect. Put shortly:
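Viability tracked continuously by luminescence as live cells reduce a prosubstrate for NanoLuc; HEK293 cells preincubated 5 h, compound-treated at 37 C, and read at 0, 8, 16, 24, 32 and 40 h.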

Test [7] in a line: qHTS RealTime-Glo MT Cell Viability Assay in HEK293 cells - 8 hour (AID 1224887). Further: top concentration of the series differs between compounds; nearly all actives have a fitted effect of over 50% in size. Put shortly:
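Luminescence readout at each listed time point; HEK293, 600 cells/well, RealTime-Glo MT reagent added with cells; compounds pinned (23 nL in DMSO) after 5 h at 37 C; continuous culture at 37 C.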

The nature of test [8]: A CellTox Green Cytotoxicity Assay to monitor cytotoxicity in HEK293 cells - 16 hour (AID 1224888). Further: nearly all actives have a fitted effect of over 35% in size. Further: potency means the concentration at half of the fitted maximal effect. Summed up:
as §1

The nature of test [9]: qHTS RealTime-Glo MT Cell Viability Assay in HepG2 cells - 0 hour (AID 1224889). Further: nearly all actives have a fitted effect of over 50% in size. Put shortly: as §3
Test [10] in a line: A CellTox Green Cytotoxicity Assay to monitor cytotoxicity in HepG2 cells - 8 hour (AID 1224890). Further: nearly all actives have a fitted effect of over 45% in size. Further: potency means the concentration at half of the fitted maximal effect. Put shortly: as §2
Test [11] deals with Estrogen receptor (Homo sapiens) (UniProt P03372). As to the kind of experiment: qHTS assay to identify small molecule antagonists of the estrogen receptor alpha (ER-alpha) signaling pathway using the BG1 cell line in the presence of 0.1 nM 17-beta-estradiol (AID 1259244). Further: nearly all actives have a fitted effect of over 50% in size. Further: potency means the concentration at half of the fitted maximal effect. Summed up: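 Luminescence after ONE-Glo (30 min, room temperature) measured ERE-luciferase activity in VM7Luc4E2 cells treated 22 h with compound and 0.1 nM final 17beta-estradiol as stimulator.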

A short description of test [12]: qHTS assay to identify small molecule HDAC inhibitors (AID 1259364). Further: potency means the concentration at half of the fitted maximal effect.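 Further: wild-type HCT-116 cells with endogenous class I/II HDAC activity; nearly all actives have a fitted effect of over 45% in size.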 Summed up: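 HCT-116 (wild type), 1,500 cells/well, overnight; compound 2 hr 37C 5% CO2; HDAC-Glo I/II reagent 30 min RT; luminescence readout.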
Test [13] in a line: qHTS assay to identify small molecule HDAC inhibitors - cell viability counter screen (AID 1259365). Summed up:
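Wild-type HCT-116 cells, 1,500/well, cultured overnight, then compound-treated 2 h at 37 C. Viability measured as ATP luminescence with CellTiter-Glo after 30 min at room temperature.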

Test [14] is described as follows: qHTS assay to identify small molecule agonists of the sonic hedgehog signaling (Shh) pathway - cell viability counter screen (AID 1259366). Further: nearly all actives have a fitted effect of over 50% in size. Further: potency means the concentration at half of the fitted maximal effect. Put shortly: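 NIH/3T3-derived Gli1-Luc reporter cells, 2,000 per well, received compound after 4 h and were treated about 23 h at 37C. Viability measured in the same wells by CellTiter-Fluor fluorescence after 1 h.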
Test [15] is described as follows: qHTS assay to identify small molecule antagonists of the sonic hedgehog signaling (Shh) pathway - cell viability counter screen (AID 1259367). Further: nearly all actives have a fitted effect of over 55% in size. Further: potency means the concentration at half of the fitted maximal effect. Summed up: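 Conditioned medium drove Shh signaling in 3T3 Gli1-Luc cells exposed to compounds at 37C and 5% CO2. Viability was determined from CellTiter-Fluor fluorescence, with reagent incubated 1 hr after 23 hr of treatment.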

The nature of test [16]: qHTS assay to identify small molecule agonists of the sonic hedgehog signaling (Shh) pathway (AID 1259368; calls by dose curve;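 further: NIH/3T3-derived 3T3Gli1-Luc cells carrying a stable Gli1-driven firefly luciferase reporter; series mostly up to about 92 µM; nearly all actives have a fitted effect of over 15% in size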). Put shortly: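 Read-out: firefly luciferase luminescence from a Gli1 response element reporter stably integrated in NIH/3T3-derived 3T3Gli1-Luc cells, measured 30 min at room temperature after reagent addition. Compound exposure lasted 24 hr at 37 C, 5% CO2.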
The nature of test [17]: qHTS assay to identify small molecule antagonists of the estrogen receptor alpha (ER-alpha) signaling pathway using the BG1 cell line in the presence of 0.1 nM 17-beta-estradiol - cell viability counter screen (AID 1259241). Further: nearly all actives have a fitted effect of over 40% in size. Summed up:
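VM7Luc4E2 cells (endogenous full-length ER-alpha, 4xERE-luciferase), cultured 5 days in charcoal-stripped serum, exposed to compounds with 0.1 nM 17beta-estradiol (final) for 22 hr at 37C. Viability read in same wells as live-cell protease fluorescence after 30 min.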

A short description of test [18]: qHTS assay to identify small molecule phospholipidosis (PLD) inducers (AID 1259344; active means well fitted curve in the direction sought with a large enough effect; an effect the other way counts as inactive or inconclusive). Summed up: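 After 4 h attachment on collagen I, HepG2 cells were dosed with compound alongside LipidTOX Red, kept 24 h at 37 C, fixed, and imaged for lamellar phospholipid pits.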
A short description of test [19]: qHTS assay to identify small molecule antagonists of the androgen receptor (AR) signaling pathway using the MDA cell line in the presence of 0.5 nM R1881 - cell viability counter screen (AID 1259242). Further: nearly all actives have a fitted effect of over 45% in size. Summed up:
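Live-cell protease fluorescence, CellTiter-Fluor, 30 min at 37C. Cells: MDA-kb2, 3,000/well, preincubated 5 hr. Compounds plus 0.5 nM R1881 final, 16 hr, 37C, 0% CO2.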

The target in test [20] is Androgen receptor (Homo sapiens) (UniProt P10275). As to the kind of experiment: qHTS assay to identify small molecule antagonists of the androgen receptor (AR) signaling pathway using the MDA cell line in the presence of 0.5 nM R1881 (AID 1259243). Further: nearly all actives have a fitted effect of over 50% in size. Put shortly:
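MDA-kb2, MMTV-luc (AR/GR elements); 3,000 cells/well; cpd + 0.5 nM R1881 final; 16 hr 37C, 0% CO2; ONE-Glo 30 min RT; luminescence.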

A number with no mark means an inactive call. Records with an inconclusive call do not appear. Active and inactive are the calls of the source. Unless noted, the call rests on the fitted dose curve; in most records, active means well fitted curve in the direction sought with a large enough effect in the repeat runs; inconclusive means weak or mixed curves; inactive means no such curve, though single readings can be large; an effect the other way counts as inactive or inconclusive.

Estrogen receptor (Homo sapiens), sequence (P03372 whole entry, looked up): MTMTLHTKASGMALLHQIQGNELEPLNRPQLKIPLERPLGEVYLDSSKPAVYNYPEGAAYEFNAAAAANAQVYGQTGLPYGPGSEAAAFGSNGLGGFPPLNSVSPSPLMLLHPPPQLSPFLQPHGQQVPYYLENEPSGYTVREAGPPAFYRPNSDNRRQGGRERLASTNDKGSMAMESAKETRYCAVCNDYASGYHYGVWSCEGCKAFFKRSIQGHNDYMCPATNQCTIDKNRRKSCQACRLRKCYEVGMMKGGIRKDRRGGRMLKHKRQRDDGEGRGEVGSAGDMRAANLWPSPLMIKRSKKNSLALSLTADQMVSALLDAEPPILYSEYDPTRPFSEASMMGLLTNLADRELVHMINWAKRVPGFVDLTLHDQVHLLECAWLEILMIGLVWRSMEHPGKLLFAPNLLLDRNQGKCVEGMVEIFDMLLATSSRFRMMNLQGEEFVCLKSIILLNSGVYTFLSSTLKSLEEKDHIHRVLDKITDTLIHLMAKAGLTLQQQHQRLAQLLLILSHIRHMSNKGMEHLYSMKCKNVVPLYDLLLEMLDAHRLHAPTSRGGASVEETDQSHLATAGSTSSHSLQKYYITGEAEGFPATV
Androgen receptor (Homo sapiens), sequence (P10275 whole entry, looked up): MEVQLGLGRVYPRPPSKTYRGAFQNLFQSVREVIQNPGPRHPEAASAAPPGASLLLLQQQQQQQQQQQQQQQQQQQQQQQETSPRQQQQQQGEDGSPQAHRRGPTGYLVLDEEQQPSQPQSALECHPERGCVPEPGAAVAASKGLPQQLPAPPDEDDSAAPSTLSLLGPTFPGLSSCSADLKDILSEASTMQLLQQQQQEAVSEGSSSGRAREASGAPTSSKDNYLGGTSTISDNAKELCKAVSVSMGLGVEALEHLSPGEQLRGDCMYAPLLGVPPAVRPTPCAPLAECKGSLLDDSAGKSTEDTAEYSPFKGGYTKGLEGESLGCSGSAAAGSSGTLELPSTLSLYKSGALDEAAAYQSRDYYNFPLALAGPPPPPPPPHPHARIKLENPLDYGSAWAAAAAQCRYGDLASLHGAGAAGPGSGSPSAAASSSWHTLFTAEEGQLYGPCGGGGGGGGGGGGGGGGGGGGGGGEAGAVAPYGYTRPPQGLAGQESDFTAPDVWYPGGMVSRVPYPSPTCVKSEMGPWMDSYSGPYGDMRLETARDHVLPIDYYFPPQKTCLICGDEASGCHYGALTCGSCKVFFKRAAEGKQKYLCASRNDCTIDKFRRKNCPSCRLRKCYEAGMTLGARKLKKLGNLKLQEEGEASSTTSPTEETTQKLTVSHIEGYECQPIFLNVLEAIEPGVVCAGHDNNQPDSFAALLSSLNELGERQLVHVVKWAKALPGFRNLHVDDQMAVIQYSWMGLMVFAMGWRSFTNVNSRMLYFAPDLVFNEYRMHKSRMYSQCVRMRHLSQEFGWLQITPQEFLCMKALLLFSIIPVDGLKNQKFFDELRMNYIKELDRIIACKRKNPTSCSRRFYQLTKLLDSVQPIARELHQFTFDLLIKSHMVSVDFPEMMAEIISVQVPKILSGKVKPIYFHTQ

Take `Cc1c(C)c2c(c(C)c1OC(=O)CCC(=O)OCCO)CC[C@@](C)(CCC[C@H](C)CCC[C@H](C)CCCC(C)C)O2`: the Potency entry in [1], in test [2], in test [3], in test [4], in test [5] and in test [6] was “inactive” throughout. The Potency entry in test [7], in test [8], in test [9], in test [10], in test [11] and in test [12] was “inactive” in each case. The Potency result in test [13], in test [14], in [15] and in test [16] was “inactive” throughout.
Turning to `O=C(O)c1cccc(-c2noc(-c3ccccc3F)n2)c1`, the Potency entry in [1], in test [2], in test [3], in test [4], in test [5] and in [6] was “inactive” throughout. Besides, the Potency result in [7], in [8], in test [9], in [10], in test [17] and in test [18] was “inactive” each time. The Potency entry in test [14], in test [15] and in test [16] was “inactive” in each case. Besides, in [12], the Potency is 0.422 µM (active).
As for `CCCCN(CCCC)C(C(N)=O)c1ccc(OC)cc1` (stereo unspecified), the Potency entry in test [1], in [2], in test [3], in test [4], in test [5] and in [6] was “inactive” each time. The Potency entry in [7], in test [8], in [9], in [10], in test [19] and in test [11] was “inactive” in each case. Besides, the Potency result in [12], in [13], in test [14], in test [15] and in test [16] was “inactive” throughout.
For `N#CCCN(CCO)CCO`, the Potency entry in [1], in [2], in test [3], in test [4], in test [5] and in test [6] was “inactive” throughout. In addition, the Potency result in [7], in test [9], in test [10], in test [17], in test [19] and in test [11] was “inactive” each time. The Potency result in test [12], in test [13], in test [14], in test [15] and in test [16] was “inactive” throughout.
As for `O=C1c2ccccc2C(=O)c2c(O)c(O)cc(O)c21`, the Potency result in [1], in [2], in test [3], in test [4], in test [5] and in test [6] was “inactive” throughout. The Potency result in [7], in [8], in test [9], in test [12], in test [13] and in test [16] was “inactive” throughout.
Consider `CC(C)C=O`, for which the Potency entry in test [1], in test [2], in test [3], in test [4], in [5] and in test [6] was “inactive” in each case. Moreover, the Potency entry in test [7], in test [8], in test [9], in test [17], in [12] and in test [13] was “inactive” in each case. In addition, the Potency entry in test [14], in test [15] and in test [16] was “inactive” throughout.
`c1ccc2sc(SN(C3CCCCC3)C3CCCCC3)nc2c1`: the Potency result in test [1], in test [2], in [3], in test [4], in [5] and in test [6] was “inactive” each time. The Potency entry in [7], in test [9], in [10], in [17], in test [19] and in test [11] was “inactive” each time. Further, the Potency entry in test [12], in test [13], in test [14], in test [15] and in [16] was “inactive” each time.
For the molecule `COc1cc(C(=O)NC2CCN(C)CC2)ccc1Nc1ncc2c(n1)N(C1CCCC1)CC(F)(F)C(=O)N2C`, the Potency is 35.7 µM (active) in [1]; 25.2 µM (active) in [3]; 17.9 µM (active) in test [4]; 40 µM (active) in test [5]; 0.1 µM (active) in [6]; 17.9 µM (active) in test [8]. Further, the Potency is 50.4 µM (active) in test [10], 2.81 µM (active) in test [11], 5.6 µM (active) in [14] and 0.791 µM (active) in test [15]. For the same molecule, the Potency result in [2], in test [9], in test [20], in test [12], in test [13] and in test [16] was “inactive” throughout.
